Experimental data: PubChem BioAssay AID1159580 (chemical genetic matrix, 2015)
The campaign covered roughly 5,500 compounds. About 2,000 (36%) were called active. Inconclusive results (about 18%) are left out. Cut-off read from the data, not from the text of the source: active = normalized growth mostly below about 0.91 (no sharp cut-off); inconclusive = no clear call, values can overlap the other calls; inactive = mostly above about 0.92. The list shows a part of the results.

Assay: chemical genetic growth profiling, strain panel (AID 1159580);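 note: tested at 20 µM; growth read once vehicle control cultures reached saturation at 30 °C; 1 = growth at the plate median or of vehicle wells; lower values mean less growth of the strain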
Details: growth OD

Measured: normalized growth

CC(C)(C)c1cc(C(C)(C)C)n(-c2ccc([N+](=O)[O-])cc2)n1
inactive: S. cerevisiae deletion strains, locus YAL013W, strain DEP1, hits give low values 1.02 | S. cerevisiae deletion strains, locus YBR229C, strain ROT2, hits give low values 1.01 | S. cerevisiae deletion strains, locus YCL061C, strain MRC1, hits give low values 0.994 | S. cerevisiae deletion strains, locus YDL101C, strain DUN1, hits give low values 1.01 | S. cerevisiae deletion strains, locus YDR150W, strain NUM1, hits give low values 0.991 | S. cerevisiae deletion strains, locus YEL061C, strain CIN8, hits give low values 1.02 | S. cerevisiae deletion strains, locus YGR078C, strain PAC10, hits give low values 1.01 | S. cerevisiae deletion strains, locus YHR030C, strain SLT2, hits give low values 1.06 | S. cerevisiae deletion strains, locus YHR087W, strain rtc3, hits give low values 1.01 | S. cerevisiae deletion strains, locus YJL187C, strain SWE1, hits give low values 1 | S. cerevisiae deletion strains, locus YJR043C, strain POL32, hits give low values 1.02 | S. cerevisiae deletion strains, locus YJR075W, strain HOC1, hits give low values 0.997 | S. cerevisiae deletion strains, locus YKL190W, strain CNB1, hits give low values 0.998 | S. cerevisiae deletion strains, locus YLR039C, strain RIC1, hits give low values 1.04 | S. cerevisiae deletion strains, locus YLR058C, strain SHM2 (second series), hits give low values 1.01 | S. cerevisiae deletion strains, locus YLR085C, strain ARP6, hits give low values 1.01 | S. cerevisiae deletion strains, locus YLR262C, strain YPT6, hits give low values 1.01 | S. cerevisiae deletion strains, locus YML094W, strain GIM5, hits give low values 1.04 | S. cerevisiae deletion strains, locus YMR219W, strain ESC1, hits give low values 1 | S. cerevisiae deletion strains, locus YMR263W, strain SAP30, hits give low values 0.999 | S. cerevisiae deletion strains, locus YMR307W, strain GAS1, hits give low values 0.995 | S. cerevisiae deletion strains, locus YNL153C, strain GIM3, hits give low values 1 | S. cerevisiae deletion strains, locus YNL298W, strain CLA4 (second series), hits give low values 1.05 | S. cerevisiae deletion strains, locus YNL322C, strain KRE1, hits give low values 1 | S. cerevisiae deletion strains, locus YNR030W, strain Alg12, hits give low values 1.04 | S. cerevisiae deletion strains, locus YOL006C, strain TOP1, hits give low values 1.06 | S. cerevisiae deletion strains, locus YPL055C, strain LGE1, hits give low values 1.04 | S. cerevisiae deletion strains, locus YPL241C, strain CIN2, hits give low values 1.07 | S. cerevisiae deletion strains, locus YPR135W, strain CTF4, hits give low values 1.03 | S. cerevisiae strains, strain wild type, hits give low values 1.01
